# Reference: the supplement of paper PMC10981050
# Values joined by “and” are separate entries in the source; they are usually repeats but may differ in a detail not shown here. Equal entries are not always repeated. Structures can show the parent of a compound that is named as a salt.
# Experiments:
# Test in all cases: cell viability relative to vehicle control; higher = less cytotoxic
# Conditions in all cases: 10 µM
# K562 = test system: K562
# In short: (§1)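 CRISPR-edited mutant clones and isogenic wild-type clones from four leukaemia lines were screened against Selleck bioactive, kinase and epigenetic probe libraries, with identity-inconsistent compounds excluded. Each compound was acoustically dispensed at a single 10 µM dose into 384-well plates holding 2000 cells in 50 µL medium per well. After 48 h the supernatant was removed and CellTiter-Glo luminescence was read. Viability was expressed as percent of the on-plate vehicle control and analysed in Genedata Screener.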
# MARIMO = test system: MARIMO
# In short: as §1
# MOLM14 = test system: MOLM14
# In short: as §1
# OCI-AML2 = test system: OCI-AML2
# In short: as §1
SMILES,cell viability (K562; SRSF2 genotype: SRSF2 P95H/wt),cell viability (K562; SRSF2 genotype: SRSF2 wt/wt),cell viability (MARIMO; SRSF2 genotype: SRSF2 P95H/wt),cell viability (MARIMO; SRSF2 genotype: SRSF2 wt/wt),cell viability (MOLM14; SRSF2 genotype: SRSF2 P95H/wt),cell viability (MOLM14; SRSF2 genotype: SRSF2 wt/wt),cell viability (OCI-AML2; SRSF2 genotype: P95H/wt),cell viability (OCI-AML2; SRSF2 genotype: wt/wt)
CN1CCC(NC(=O)c2cc(-c3c(O)cc(O)cc3Oc3ccc([N+](=O)[O-])cc3)on2)CC1,17.4% and 26.5%,23.6%,29.8%,23.9%,1.68%,1.87%,17.5%,19.7%
CN1C(=O)c2sccc2N(C)c2nc(Nc3ccc(S(N)(=O)=O)cc3)ncc21,14% and 30.1%,63.4%,22.4%,25.9%,5.5%,3.55%,8.63%,10.6%
Cc1cccc(Nc2cc(Cl)nc(SCC(=O)O)n2)c1C,95.6% and 95.5%,97.2%,98.9%,99.9%,95.9%,98.5%,90.3%,94.4%
NCCCC[C@@H]1NC(=O)[C@@H](Cc2ccc(O)cc2)NC(=O)[C@H](CC(=O)O)NC(=O)CNC(=O)[C@H](CCCN=C(N)N)NC1=O [Cyclo(RGDyK)],93.8% and 88.5%,89.8%,92.8%,96.9%,91.3%,90.9%,94.8%,93.9%
CS(=O)(=O)c1ccc(C2=C(c3ccccc3)C(=O)OC2)cc1 [Rofecoxib (Vioxx)],98.7% and 95.2%,93.5%,98.6%,104%,94.7%,101%,87.8%,98.8%
Oc1cccc(O)c1O [Pyrogallol],96.9% and 103%,102%,108%,104%,102%,104%,102%,112%
NCCOCCOCCNC(=O)Cc1ccc(Nc2nc(NCc3ccc(F)cc3)nc(NCC3CCCCC3)n2)cc1 [AP-III-a4 (ENOblock)],81.5% and 90.7%,87.5%,94.3%,97.1%,16%,14%,75.2%,79.6%
C[C@@H](CN1CC(=O)NC(=O)C1)N1CC(=O)NC(=O)C1 [Dexrazoxane Hydrochloride],99.3% and 102%,97.5%,92.4%,96.4%,70.5%,78%,75.2%,76.2%
CN(C/C=C/C#CC(C)(C)C)Cc1cccc2ccccc12 [Terbinafine],99.7% and 97.5%,103%,96.2%,108%,104%,105%,105%,110%
CC(=O)OCC1=C[C@@H]2OC(=O)C3=CO[C@@H](O[C@@H]4O[C@H](CO)[C@@H](O)[C@H](O)[C@H]4O)[C@H]1[C@@H]32 [Asperulosid],83.4% and 85.5%,85.5%,85.2%,94.3%,85%,88%,88.5%,113%
CCOC(=O)[C@H](CCc1ccccc1)N[C@H]1CCc2ccccc2N(CC(=O)O)C1=O [Benazepril hydrochloride],109% and 106%,108%,101%,111%,95.9%,98.9%,93.3%,102%
COCC(=O)Nc1cc(Sc2ccccc2)ccc1N=C(NC(=O)OC)NC(=O)OC [Febantel],98.1% and 91.8%,97.1%,98.9%,107%,97.9%,110%,98.3%,102%
COc1ccc(C=O)c(O)c1 [4-Methoxysalicylaldehyde],97.5% and 89.5%,97.8%,93.5%,102%,99.4%,95.9%,97%,92%
C[C@@H]1CC[C@]2(C(=O)O[C@@H]3O[C@H](CO)[C@@H](O)[C@H](O)[C@H]3O)CC[C@]3(C)C(=CC[C@@H]4[C@@]5(C)CC[C@H](O)[C@@](C)(CO)[C@@H]5CC[C@]43C)[C@@H]2[C@]1(C)O [Pedunculoside],109% and 108%,113%,108%,97.5%,107%,108%,106%,104%
N#Cc1ccc(-c2c(-c3ncn[nH]3)sc(N3CCOCC3)c2C#N)c(F)c1,60.4% and 73.5%,68.2%,47.4%,39%,27.8%,28.3%,9.07%,24%
NS(=O)(=O)c1ccc(NC(=O)Nc2ccc(F)cc2)cc1,99.9% and 107%,107%,115%,113%,110%,108%,99.6%,95%
O=C1C[C@@H](c2ccc(O)c(O)c2)Oc2cc(O)cc(O)c21 [Eriodictyol],98.5% and 97.3%,108%,88.6%,96.1%,112%,104%,96.8%,95.2%
COc1cc(O)c2c(=O)cc(-c3ccc(O)c(O)c3)oc2c1 [Hydroxygenkwanin],85.2% and 89.8%,88.9%,45.7%,69.4%,57.5%,58.8%,58.3%,56.4%
C[C@@H](Nc1cc(F)cc(F)c1)c1cc(C(=O)N(C)C)cc2c(=O)cc(N3CCOCC3)oc12,87% and 91.9%,85.5%,52%,47.3%,42.3%,51.1%,25.5%,37.4%
CNCCC(Oc1ccc(C(F)(F)F)cc1)c1ccccc1 (stereo unspecified) [Fluoxetine HCl],75.2% and 82.5%,88.8%,63.5%,75.2%,68.8%,81.6%,63.1%,74.1%
CNC(CC(=O)O)C(=O)O [NMDA (N-Methyl-D-aspartic acid)],102% and 94.2%,99.7%,101%,99.5%,100%,99%,94.4%,107%

SMILES,cell viability (K562; SRSF2 genotype: SRSF2 P95H/wt),cell viability (K562; SRSF2 genotype: SRSF2 wt/wt),cell viability (MARIMO; SRSF2 genotype: SRSF2 P95H/wt),cell viability (MARIMO; SRSF2 genotype: SRSF2 wt/wt),cell viability (MOLM14; SRSF2 genotype: SRSF2 P95H/wt),cell viability (MOLM14; SRSF2 genotype: SRSF2 wt/wt),cell viability (OCI-AML2; SRSF2 genotype: P95H/wt),cell viability (OCI-AML2; SRSF2 genotype: wt/wt)
CCOC(=O)[C@H](CCc1ccccc1)N[C@@H](C)C(=O)N1CCC[C@H]1C(=O)O [Enalapril maleate (Vasotec)],106% and 100%,106%,99.6%,111%,112%,103%,94.2%,97.8%
CCn1c(=O)c(-c2ccc(-c3cncs3)cc2Cl)cc2cnc(Nc3ccc(N4CCN(C)CC4)cc3)nc21,86.2% and 86.7%,74.6%,75.6%,75.9%,46.6%,53.2%,71%,61.2%
CCn1c(-c2nonc2N)nc2c(C#CC(C)(C)O)ncc(OC[C@H]3CCCNC3)c21,87.1% and 95.7%,79.5%,73%,72.3%,59.2%,47.1%,53.9%,57.1%
CN1C(C(=O)Nc2ccccn2)=C(O)c2sc(Cl)cc2S1(=O)=O [Lornoxicam (Xefo)],94.3% and 91.8%,87.5%,87.2%,95.8%,91%,87.8%,92.8%,94.5%
COc1ccccc1N1CCN(CCCNc2cc(=O)n(C)c(=O)n2C)CC1 [Urapidil hydrochloride],102% and 95.6%,96.9%,97.8%,102%,99.6%,98%,96.8%,95.2%
Cc1c(C(=O)C=Cc2ccccc2)[n+](=O)c2ccccc2n1[O-] [Quinocetone],72.1% and 60%,74.1%,62.2%,63.8%,56.5%,62.6%,62.7%,68.6%
O=Cc1ccc(CO)o1 [5-Hydroxymethylfurfural],91.8% and 86.8%,84%,85%,95.1%,86.9%,91.3%,85.6%,92.7%
O=c1cc(-c2ccc(O)cc2)oc2cc(O)c([C@@H]3O[C@H](CO)[C@@H](O)[C@H](O)[C@H]3O)c(O)c12 [Isovitexin],98.2% and 98.6%,98.3%,92.1%,93.6%,95.1%,95.9%,99.7%,103%
COC(=O)c1ccc(O)c(O)c1 [Methyl protocatechuate],105%,105%,90.5%,101%,101%,109%,117%,97.9%
O=c1cc(-c2ccc(OC3OC(CO)C(O)C(O)C3O)cc2)oc2c(C3OC(CO)C(O)C(O)C3O)c(O)cc(O)c12 (stereo unspecified) [4'-O-Glucosylvitexin],97% and 102%,101%,97.3%,91.7%,99.6%,99%,97.4%,96.8%
C[C@@H]1CC[C@@]2(OC1)O[C@H]1C[C@H]3[C@@H]4CC=C5C[C@@H](O[C@@H]6O[C@H](CO)[C@@H](O)[C@H](O)[C@H]6O)CC[C@]5(C)[C@H]4CC[C@]3(C)[C@H]1[C@@H]2C [Trillin],87.5% and 97.2%,94%,76.7%,78.7%,84.5%,93.2%,88.3%,98.5%
Cc1ccc(S(=O)(=O)C=CC#N)cc1,1.6% and 0.48%,0.6%,0.37%,0.39%,0.28%,0.27%,0.28%,0.35%
CCNc1nc(Nc2cc(F)c(C(=O)N3CCOCC3)cc2OC)ncc1C(F)(F)F,102% and 98.9%,99.2%,93.3%,109%,90%,103%,87.8%,93.7%
O=C1c2c(O)cc(O)cc2O[C@H](c2cc(O)c(O)c(O)c2)[C@H]1O [Dihydromyricetin (Ampeloptin)],111% and 107%,114%,112%,110%,110%,107%,112%,107%
CC1OC(OC2C(OC3CCC4(C)C(CCC5(C)C4CC=C4C6CC(C)(C)CCC6(C(=O)OC6OC(COC7OC(CO)C(O)C(O)C7O)C(O)C(O)C6O)CCC45C)C3(C)CO)OCC(O)C2O)C(O)C(OC2OC(CO)C(O)C(O)C2O)C1O (stereo unspecified) [Macranthoidin A],99.3% and 97.9%,100%,100%,102%,102%,96.6%,98%,105%
O=C1C[C@@H](c2ccc(O)cc2)Oc2cc(O)cc(O)c21 [Naringenin],99.2% and 105%,103%,106%,107%,111%,112%,96.5%,96.7%
C[C@@H]1O[C@@H](OC[C@H]2O[C@@H](Oc3cc(O)c4c(c3)O[C@H](c3ccc(O)cc3)CC4=O)[C@H](O)[C@@H](O)[C@@H]2O)[C@H](O)[C@H](O)[C@H]1O [Narirutin],96.8% and 92.1%,92.3%,98.2%,97.5%,98.9%,96.8%,101%,99.4%
FC(F)(F)Oc1ccc2nc(-c3ccc(OCCOCCOc4ccc(-c5nc6ccc(OC(F)(F)F)cc6[nH]5)nc4)cn3)[nH]c2c1,52.4% and 53%,56.4%,26.9%,39.3%,50.4%,41.3%,18.4%,24.8%
CCCCCCCCCCCCCCCC(=O)O [Palmitic acid],99.6% and 104%,98.5%,96.4%,114%,100%,103%,95.6%,114%
Nc1ccc(S(N)(=O)=O)cc1 [Sulfanilamide],99.1% and 101%,98.9%,102%,107%,96.2%,102%,102%,110%
CN/C(=N\CCSCc1nc[nH]c1C)NC#N [Cimetidine (Tagamet)],102% and 100%,98.8%,102%,106%,101%,102%,105%,104%
